PubChem BioAssay (NCATS)
Results filed as inconclusive are left out. Active and inactive are the calls of the source. Calls come from the whole dose curve; as a rule, active = well fitted cell-killing curve with a large enough effect; inconclusive = small, poorly fitted or top-dose-only effect; inactive = flat fitted curve, though single readings scatter.

Test: Cell Viability - LYMP2-025 (AID 976);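 for activity change, negative = cytotoxicity: plate controls were DMSO only for no effect and tetraoctylammonium bromide control for full effect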
Details: LYMP2-025 lymphoblastoid cell viability; series mostly up to 92.2 µM; activity change, negative = cytotoxicity: at the top concentration
Text: NIH Chemical Genomics Center [NCGC]
NIH Molecular Libraries Screening Centers Network [MLSCN]
National Institutes of Environmental Health Sciences [NIEHS]
National Toxicology Program [NTP]
We have developed a 1536-well cell-based assay for quantitative high throughput screening (qHTS) against a number of cell lines to determine in vitro cytotoxicity of small molecules. This particular assay uses a human lymphoblastoid cell line (LYMP2-025) purchased from Coriell Institute for Medical Research.
NCGC Assay Protocol Summary:
The CellTiter-Glo luminescent cell viability assay (Promega) is a homogeneous method to measure the number of viable cells in culture. The end point readout of this assay is based on quantitation of intracellular ATP, an indicator of metabolic activity, using the luciferase reaction. Luciferase catalyzes the oxidation of beetle Luciferin to oxyluciferin and light in the presence of ATP. The luminescent signal is proportional to amount of ATP present.
Using the CellTiter-Glo luminescent cell viability assay, the amount of cellular ATP was measured in the lymphoblastoid cell line with complete culture medium following compound treatment for 24 hours. The assay was performed in opaque white Kalypsys 1536-well plates. In the screen, tetraoctylammonium bromide was used as positive control. Library compounds were measured for their ability to cause acute toxicity in the cell line, as reflected by a decrease in intracellular ATP levels, in a concentration-dependent manner. […] AC50 values were determined from concentration-response data modeled with the standard Hill equation.
qHTS protocol for CellTiter Glo lymphoblastoid cellular assay
[Step] [Parameter] [Value] [Description]
1. Reagent; 5 uL; 2500 lymphoblastoid cells/well
2. Time; 5 hr; 37 C incubation
4. Controls; 23 nL; Tetraoctylammonium bromide 6.4pM to 92 uM
5. Time; 24 hr; 37 C incubation
6. Reagent; 5 uL; CellTiter Glo reagent
7. Time; 30 min; Room Temperature
8. Detection; Luminescence; Viewlux plate reader
Keywords: cell viability, cytotoxicity, lymphoblastoid cell line, luminescence, NTPHTS, NTPHTS_NCGC, NIEHS, DSSTox, MLSMR, MLSCN, NIH Roadmap, qHTS, NCGC
Potency is the fitted concentration of half-maximal effect.

Structure (SMILES)	activity change, negative = cytotoxicity	Potency
CCCC(C)(COC(N)=O)COC(=O)NC(C)C (stereo not given)	-1.23% (inactive)	–
CC(=O)Oc1ccccc1C(=O)Nc1ncc([N+](=O)[O-])s1	–	31.6 µM (active)
CNCC(O)c1ccc(O)cc1 (stereo not given)	-5.22% (inactive)	–
NCC(O)c1ccc(O)cc1 (stereo not given)	-3.72% (inactive)	–
CCOP(=S)(OCC)Oc1cc(C)nc(C(C)C)n1	-19.3% (inactive)	–
OCCOc1ccccc1	-20.9% (inactive)	–
c1ccc2c(c1)Nc1ccccc1S2	-17.1% (inactive)	–
Oc1ccc(Cl)cc1Cc1ccccc1	-14.7% (inactive)	–
Oc1ccccc1-c1ccccc1	-6.23% (inactive)	–
C[C@]12C/C(=C/O)C(=O)C[C@@H]1CC[C@@H]1[C@@H]2CC[C@@]2(C)[C@H]1CC[C@]2(C)O	-35.5% (inactive)	–
